From ChEMBL document CHEMBL1961873, “Compounds: GSK PKIS; Assays: Nanosyn kinase panel” (2012) come the findings set out here.

Broadly, the inhibition is the change of the read-out against control, counted positive when it falls.

Structures are written as SMILES.

Assay [1] has as its target Mitogen-activated protein kinase 3 (Homo sapiens) (UniProt P27361). The conditions noted are these: at 1 µM.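 Also: values are mean percent inhibition of MAPK3.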
In assay [2] the target is SRSF protein kinase 3 (Homo sapiens) (UniProt Q9UPE1). The conditions noted are these: at 0.1 µM.
Assay [3] shares this target. The conditions noted are these: at 1 µM.
Assay [4] addresses Mitogen-activated protein kinase 14 (Homo sapiens) (UniProt Q16539). The conditions noted are these: at 0.1 µM.
Assay [5] shares this target. To be noted: at 1 µM.
For assay [6], the target named is Mitogen-activated protein kinase 11 (Homo sapiens) (UniProt Q15759). The conditions noted are these: at 0.1 µM.
The target is the same in assay [7]. To be noted: at 1 µM.
In assay [8] the target is T1, Mitogen-activated protein kinase 13 (Homo sapiens) (UniProt O15264).
T1 sequence (whole entry): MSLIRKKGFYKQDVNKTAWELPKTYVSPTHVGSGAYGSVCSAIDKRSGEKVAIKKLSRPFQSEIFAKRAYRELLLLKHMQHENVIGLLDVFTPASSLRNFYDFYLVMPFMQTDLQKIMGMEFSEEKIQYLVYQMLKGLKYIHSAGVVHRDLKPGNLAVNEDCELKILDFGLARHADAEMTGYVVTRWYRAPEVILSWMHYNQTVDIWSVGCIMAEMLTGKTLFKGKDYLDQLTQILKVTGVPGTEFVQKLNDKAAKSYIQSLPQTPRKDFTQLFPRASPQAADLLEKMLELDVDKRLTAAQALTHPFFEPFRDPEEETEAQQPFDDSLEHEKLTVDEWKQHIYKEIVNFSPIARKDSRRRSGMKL
The conditions noted are these: at 0.1 µM.

For assay [9], the target named is T1, Mitogen-activated protein kinase 13 (Homo sapiens). To be noted: at 1 µM.
The target in assay [10] is T2, Mitogen-activated protein kinase 12 (Homo sapiens) (UniProt P53778).
T2 sequence (whole entry): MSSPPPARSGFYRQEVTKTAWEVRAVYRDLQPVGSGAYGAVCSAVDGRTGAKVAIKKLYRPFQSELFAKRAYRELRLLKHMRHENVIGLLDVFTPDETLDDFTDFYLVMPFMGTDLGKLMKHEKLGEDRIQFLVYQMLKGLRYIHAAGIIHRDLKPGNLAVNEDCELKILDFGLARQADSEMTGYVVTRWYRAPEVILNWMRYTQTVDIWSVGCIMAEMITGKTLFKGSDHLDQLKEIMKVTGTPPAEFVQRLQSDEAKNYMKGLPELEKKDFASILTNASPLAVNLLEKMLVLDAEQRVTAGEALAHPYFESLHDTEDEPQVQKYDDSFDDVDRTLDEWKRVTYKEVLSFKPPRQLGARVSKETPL
To be noted: at 0.1 µM.

The target of assay [11] is T2, Mitogen-activated protein kinase 12 (Homo sapiens). To be noted: at 1 µM.
For assay [12], the target named is SRSF protein kinase 1 (Homo sapiens) (UniProt Q96SB4). To be noted: at 0.1 µM.
The target is the same in assay [13]. The conditions noted are these: at 1 µM.
In assay [14] the target is Phosphatidylinositol 4,5-bisphosphate 3-kinase catalytic subunit alpha isoform (Homo sapiens) (UniProt P42336). The conditions noted are these: at 0.1 µM.
Assay [15] shares this target. To be noted: at 1 µM.
Assay [16] concerns the target T3, Phosphatidylinositol 4,5-bisphosphate 3-kinase catalytic subunit delta isoform (Homo sapiens) (UniProt O00329).
T3 sequence (whole entry): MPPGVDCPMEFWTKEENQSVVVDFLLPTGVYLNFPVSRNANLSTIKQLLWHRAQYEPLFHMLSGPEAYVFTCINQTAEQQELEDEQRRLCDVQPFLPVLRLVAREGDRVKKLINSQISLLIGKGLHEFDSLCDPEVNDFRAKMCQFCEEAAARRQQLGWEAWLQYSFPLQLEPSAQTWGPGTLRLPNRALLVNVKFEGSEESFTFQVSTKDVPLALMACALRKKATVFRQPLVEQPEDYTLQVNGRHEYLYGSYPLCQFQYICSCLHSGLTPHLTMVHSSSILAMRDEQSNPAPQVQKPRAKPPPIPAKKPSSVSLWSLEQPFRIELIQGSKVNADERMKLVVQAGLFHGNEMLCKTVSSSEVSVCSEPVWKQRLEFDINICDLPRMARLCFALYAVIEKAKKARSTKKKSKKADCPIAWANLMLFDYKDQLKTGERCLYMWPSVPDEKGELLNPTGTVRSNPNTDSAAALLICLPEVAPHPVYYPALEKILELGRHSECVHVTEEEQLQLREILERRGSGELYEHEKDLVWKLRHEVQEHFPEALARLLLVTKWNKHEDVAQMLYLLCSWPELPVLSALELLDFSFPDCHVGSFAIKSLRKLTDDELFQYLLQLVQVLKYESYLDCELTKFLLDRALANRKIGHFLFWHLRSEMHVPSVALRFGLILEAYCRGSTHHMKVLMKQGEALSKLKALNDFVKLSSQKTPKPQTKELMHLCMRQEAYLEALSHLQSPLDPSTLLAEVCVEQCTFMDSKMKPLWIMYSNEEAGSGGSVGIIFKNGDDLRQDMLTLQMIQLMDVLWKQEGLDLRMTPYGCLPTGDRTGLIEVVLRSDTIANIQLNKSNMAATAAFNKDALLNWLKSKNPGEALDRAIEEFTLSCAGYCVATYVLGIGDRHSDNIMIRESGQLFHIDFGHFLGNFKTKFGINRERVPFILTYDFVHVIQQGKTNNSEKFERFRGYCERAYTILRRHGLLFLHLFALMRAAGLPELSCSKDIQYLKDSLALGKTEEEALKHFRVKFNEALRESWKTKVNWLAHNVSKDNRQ
To be noted: at 0.1 µM.

Assay [17] addresses T3, Phosphatidylinositol 4,5-bisphosphate 3-kinase catalytic subunit delta isoform (Homo sapiens). To be noted: at 1 µM.
The target in assay [18] is Phosphatidylinositol 4-kinase beta (Homo sapiens) (UniProt Q9UBF8). The conditions noted are these: at 0.1 µM.
Assay [19] has the same target. The conditions noted are these: at 1 µM.
Assay [20] addresses Sphingosine kinase 1 (Homo sapiens) (UniProt Q9NYA1). The conditions noted are these: at 0.1 µM.

Sequence of SRSF protein kinase 1 (Homo sapiens) (Q96SB4 whole entry): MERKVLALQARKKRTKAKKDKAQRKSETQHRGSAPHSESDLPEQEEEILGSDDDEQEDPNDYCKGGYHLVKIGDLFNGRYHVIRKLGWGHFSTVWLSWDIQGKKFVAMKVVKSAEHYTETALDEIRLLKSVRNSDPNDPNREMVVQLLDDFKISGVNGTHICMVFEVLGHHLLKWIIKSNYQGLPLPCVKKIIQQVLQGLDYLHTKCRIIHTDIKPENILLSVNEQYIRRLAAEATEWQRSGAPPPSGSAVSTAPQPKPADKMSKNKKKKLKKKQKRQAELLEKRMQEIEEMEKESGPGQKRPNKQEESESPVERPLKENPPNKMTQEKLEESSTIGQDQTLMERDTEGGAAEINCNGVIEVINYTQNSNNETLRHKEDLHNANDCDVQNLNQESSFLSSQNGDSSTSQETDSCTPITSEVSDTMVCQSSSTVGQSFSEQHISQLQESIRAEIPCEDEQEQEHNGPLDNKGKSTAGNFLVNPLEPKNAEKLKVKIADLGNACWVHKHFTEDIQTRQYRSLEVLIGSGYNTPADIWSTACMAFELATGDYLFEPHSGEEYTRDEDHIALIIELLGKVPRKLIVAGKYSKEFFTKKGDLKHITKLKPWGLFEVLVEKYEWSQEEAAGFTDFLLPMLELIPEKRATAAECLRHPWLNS
Sequence of Phosphatidylinositol 4,5-bisphosphate 3-kinase catalytic subunit alpha isoform (Homo sapiens) (P42336 whole entry, canonical isoform): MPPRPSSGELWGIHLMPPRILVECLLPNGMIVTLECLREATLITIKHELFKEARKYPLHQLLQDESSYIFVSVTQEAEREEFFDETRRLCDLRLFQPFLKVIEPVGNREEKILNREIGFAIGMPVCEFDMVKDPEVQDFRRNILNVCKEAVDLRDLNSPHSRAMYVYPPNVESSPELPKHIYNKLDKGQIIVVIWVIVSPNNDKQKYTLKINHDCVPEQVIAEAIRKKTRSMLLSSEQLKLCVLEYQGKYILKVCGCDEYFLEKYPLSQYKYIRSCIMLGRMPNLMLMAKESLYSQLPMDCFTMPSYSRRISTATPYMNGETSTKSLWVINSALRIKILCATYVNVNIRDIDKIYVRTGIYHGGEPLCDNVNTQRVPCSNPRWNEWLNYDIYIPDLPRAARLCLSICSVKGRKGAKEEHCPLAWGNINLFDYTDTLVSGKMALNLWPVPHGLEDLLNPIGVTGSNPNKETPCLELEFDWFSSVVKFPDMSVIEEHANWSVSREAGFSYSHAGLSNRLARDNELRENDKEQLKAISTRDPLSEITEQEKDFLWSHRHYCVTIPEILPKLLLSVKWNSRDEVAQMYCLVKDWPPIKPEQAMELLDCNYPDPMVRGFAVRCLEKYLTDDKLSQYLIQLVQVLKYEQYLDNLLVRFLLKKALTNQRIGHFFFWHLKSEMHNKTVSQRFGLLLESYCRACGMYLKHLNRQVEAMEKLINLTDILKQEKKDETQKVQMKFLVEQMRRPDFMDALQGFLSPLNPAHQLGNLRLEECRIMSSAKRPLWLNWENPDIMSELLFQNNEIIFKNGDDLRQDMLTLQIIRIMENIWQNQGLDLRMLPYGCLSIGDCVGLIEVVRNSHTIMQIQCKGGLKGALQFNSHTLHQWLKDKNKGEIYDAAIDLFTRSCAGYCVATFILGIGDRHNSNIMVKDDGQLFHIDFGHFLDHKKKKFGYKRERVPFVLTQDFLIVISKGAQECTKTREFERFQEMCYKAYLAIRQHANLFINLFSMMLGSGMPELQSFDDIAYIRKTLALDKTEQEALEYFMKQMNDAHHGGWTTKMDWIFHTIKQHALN
Sequence of SRSF protein kinase 3 (Homo sapiens) (Q9UPE1 whole entry): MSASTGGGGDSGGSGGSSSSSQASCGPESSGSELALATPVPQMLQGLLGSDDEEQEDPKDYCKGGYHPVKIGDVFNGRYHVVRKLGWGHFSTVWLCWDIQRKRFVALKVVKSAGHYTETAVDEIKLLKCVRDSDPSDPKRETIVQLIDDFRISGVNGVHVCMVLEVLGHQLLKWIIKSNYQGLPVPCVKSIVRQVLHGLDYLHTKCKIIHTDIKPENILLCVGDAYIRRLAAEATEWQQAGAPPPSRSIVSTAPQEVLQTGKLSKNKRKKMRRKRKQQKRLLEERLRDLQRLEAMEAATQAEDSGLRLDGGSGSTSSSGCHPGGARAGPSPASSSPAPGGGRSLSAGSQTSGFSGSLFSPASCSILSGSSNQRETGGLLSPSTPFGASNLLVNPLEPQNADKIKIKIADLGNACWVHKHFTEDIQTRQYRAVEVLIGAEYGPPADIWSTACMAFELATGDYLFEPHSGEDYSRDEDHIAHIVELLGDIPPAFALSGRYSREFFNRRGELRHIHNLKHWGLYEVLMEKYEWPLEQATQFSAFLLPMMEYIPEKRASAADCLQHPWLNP
Sequence of Sphingosine kinase 1 (Homo sapiens) (Q9NYA1 whole entry): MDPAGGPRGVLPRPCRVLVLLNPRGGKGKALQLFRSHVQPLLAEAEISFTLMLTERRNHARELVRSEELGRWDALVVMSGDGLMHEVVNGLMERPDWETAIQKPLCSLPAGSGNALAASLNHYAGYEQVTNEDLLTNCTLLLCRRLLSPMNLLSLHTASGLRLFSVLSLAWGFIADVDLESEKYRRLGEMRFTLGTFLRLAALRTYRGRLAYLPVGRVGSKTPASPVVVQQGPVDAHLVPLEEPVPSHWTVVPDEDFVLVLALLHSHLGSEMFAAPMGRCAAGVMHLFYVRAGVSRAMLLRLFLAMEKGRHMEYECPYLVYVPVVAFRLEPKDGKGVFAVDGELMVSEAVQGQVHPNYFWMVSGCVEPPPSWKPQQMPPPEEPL
Sequence of Mitogen-activated protein kinase 11 (Homo sapiens) (Q15759 whole entry): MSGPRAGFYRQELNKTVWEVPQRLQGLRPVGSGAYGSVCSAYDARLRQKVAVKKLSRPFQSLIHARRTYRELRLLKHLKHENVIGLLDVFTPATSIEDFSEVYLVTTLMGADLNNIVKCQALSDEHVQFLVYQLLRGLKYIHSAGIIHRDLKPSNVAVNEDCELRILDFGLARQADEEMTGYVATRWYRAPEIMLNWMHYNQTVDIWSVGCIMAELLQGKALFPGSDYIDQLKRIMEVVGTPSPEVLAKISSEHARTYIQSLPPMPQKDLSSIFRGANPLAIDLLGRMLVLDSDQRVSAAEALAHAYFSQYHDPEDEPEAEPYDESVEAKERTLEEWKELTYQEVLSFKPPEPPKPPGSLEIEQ
Sequence of Mitogen-activated protein kinase 14 (Homo sapiens) (Q16539 whole entry): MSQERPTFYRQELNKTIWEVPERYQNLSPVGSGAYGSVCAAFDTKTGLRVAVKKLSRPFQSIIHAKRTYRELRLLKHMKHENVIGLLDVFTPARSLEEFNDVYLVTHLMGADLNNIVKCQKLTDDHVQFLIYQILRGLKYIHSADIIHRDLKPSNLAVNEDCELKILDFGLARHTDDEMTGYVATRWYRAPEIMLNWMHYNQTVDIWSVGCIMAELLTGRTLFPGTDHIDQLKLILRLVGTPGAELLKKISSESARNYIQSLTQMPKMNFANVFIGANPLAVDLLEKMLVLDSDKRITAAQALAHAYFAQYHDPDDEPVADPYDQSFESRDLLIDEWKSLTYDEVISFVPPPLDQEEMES
Sequence of Phosphatidylinositol 4-kinase beta (Homo sapiens) (Q9UBF8 2-816 limits assumed): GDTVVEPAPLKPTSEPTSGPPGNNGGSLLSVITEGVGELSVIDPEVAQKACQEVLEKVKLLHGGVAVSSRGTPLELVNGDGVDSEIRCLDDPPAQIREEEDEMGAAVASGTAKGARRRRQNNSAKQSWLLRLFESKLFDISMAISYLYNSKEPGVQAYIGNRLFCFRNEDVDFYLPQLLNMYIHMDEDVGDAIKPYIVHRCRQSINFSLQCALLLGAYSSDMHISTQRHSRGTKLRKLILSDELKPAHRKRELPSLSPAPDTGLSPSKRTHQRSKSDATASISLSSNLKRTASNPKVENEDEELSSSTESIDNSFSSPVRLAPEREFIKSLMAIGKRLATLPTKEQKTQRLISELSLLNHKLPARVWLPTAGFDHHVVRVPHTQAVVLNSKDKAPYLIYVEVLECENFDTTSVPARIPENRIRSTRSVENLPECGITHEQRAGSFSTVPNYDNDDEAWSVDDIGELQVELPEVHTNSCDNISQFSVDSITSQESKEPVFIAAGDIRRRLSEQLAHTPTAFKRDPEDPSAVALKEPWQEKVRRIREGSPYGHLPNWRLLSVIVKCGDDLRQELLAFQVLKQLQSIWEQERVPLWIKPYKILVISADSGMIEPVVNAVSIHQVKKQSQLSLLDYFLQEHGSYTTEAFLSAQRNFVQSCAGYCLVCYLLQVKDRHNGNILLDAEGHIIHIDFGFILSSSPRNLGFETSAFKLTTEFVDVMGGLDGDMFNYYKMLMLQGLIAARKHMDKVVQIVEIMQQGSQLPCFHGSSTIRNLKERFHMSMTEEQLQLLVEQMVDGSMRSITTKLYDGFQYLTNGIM
Sequence of Mitogen-activated protein kinase 3 (Homo sapiens) (P27361 whole entry): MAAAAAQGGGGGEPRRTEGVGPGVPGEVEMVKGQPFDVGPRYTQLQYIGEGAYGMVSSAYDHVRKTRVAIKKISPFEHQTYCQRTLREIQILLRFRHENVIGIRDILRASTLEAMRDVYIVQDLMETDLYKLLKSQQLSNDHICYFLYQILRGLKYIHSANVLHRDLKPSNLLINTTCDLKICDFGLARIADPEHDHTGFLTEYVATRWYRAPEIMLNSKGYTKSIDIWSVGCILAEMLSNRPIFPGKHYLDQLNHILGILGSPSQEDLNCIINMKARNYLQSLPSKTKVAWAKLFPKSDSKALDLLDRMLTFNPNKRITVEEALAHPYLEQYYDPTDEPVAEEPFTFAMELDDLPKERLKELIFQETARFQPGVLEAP

As for `COc1ccccc1Nc1ncc(-c2ccccc2)o1`, the inhibition in assay [1] was 5.55%; in assay [2], -1.49%; in assay [3] it was 1.35%; in [4], 10.4%; in assay [5] it was 11%; in assay [6], 4.31%. Also, the inhibition is 7.08% in [7]; 5.83% in assay [8]; 4.74% in [9]; 4.14% in assay [10]; 4.08% in assay [11]; -4.21% in assay [12]. In addition, the inhibition in assay [13] was -2.61%; in assay [14], 5.32%; in assay [15], 6.11%; in assay [16], 0.95%; in assay [17], 2.27%; in assay [18] it was -0.97%. Also, the inhibition in assay [19] stood at 0.94%; in assay [20] it was 0%.
For `O=C(Nc1n[nH]c2nc(-c3ccco3)c(Br)cc12)C1CC1`, the inhibition is 2.64% in assay [1]; -0.09% in [2]; -0.41% in [3]; 2.53% in assay [4]; 6.49% in assay [5]; 3.09% in assay [6]. The inhibition is 3.71% in assay [7]; 1.46% in assay [8]; 2.57% in assay [9]; 2.55% in assay [10]; 2.11% in assay [11]; -4.07% in assay [12]. In addition, the inhibition in assay [13] is -5.19%; in assay [14] it was 5.44%; in [15], 4.94%; in assay [16], 2.6%; in [17] it was 3.08%; in assay [18], 0.77%. Also, the inhibition was 5.14% in [19] and 0.46% in assay [20].
For the compound `CCc1cccc(NC(=O)Nc2ccc(Oc3ccc4nc(NC(=O)OC)[nH]c4c3)cc2)c1`, the inhibition in assay [1] was determined as 2.79%; in [2], 1.41%; in [3], 2.28%; in assay [4], 2.41%; in assay [5] it was 3.05%; in [6], 1.54%. Besides, the inhibition in [7] is 6.14%; in [8] it was 0.54%; in assay [9], 0.33%; in assay [10], -0.64%; in [11], 1.54%; in assay [12] it was 0.34%. The inhibition in [13] was 1.37%; in assay [14], 0.8%; in assay [15] it was 2.44%; in assay [16] it was 0.28%; in assay [17] it was 3.23%; in [18], 5.24%. Also, the inhibition in [19] is -4.52%.
As for `COc1ccc(-c2coc3ncnc(N)c23)cc1`, the inhibition in assay [1] was 2.51%; in [2], -0.31%; in assay [3] it was -3.44%; in assay [4], 4.37%; in assay [5], 13.4%; in assay [6] it was 4.69%. The inhibition is 7.25% in [7]; 1.38% in assay [8]; 5.26% in [9]; 1.11% in assay [10]; 2.95% in assay [11]; -2.53% in [12]. In addition, the inhibition is -4.3% in assay [13]; 3.88% in assay [14]; 8.12% in [15]; 2.89% in assay [16]; 11.6% in assay [17]; 2.15% in assay [18]. For the same compound, the inhibition in [19] is -0.74%; in [20] it was -2.41%.
As for `CCn1c(-c2nonc2N)nc2c(C#CC(C)(C)O)nc(CN3CCCC3)cc21`, the inhibition in [1] is 0.84%; in assay [2], -1.03%; in assay [3], -0.96%; in [4], 0.68%; in assay [5], -0.47%; in assay [6], -2.47%. The inhibition in assay [7] is 0.28%; in assay [8] it was 0.31%; in [9], -1.59%; in [10] it was 1.31%; in assay [11], 0.15%; in assay [12] it was -2.3%. Moreover, the inhibition is -2.96% in assay [13]; -2.21% in assay [14]; -0.12% in [15]; 0.87% in assay [16]; 3.83% in assay [17]; -0.02% in assay [18]. Further, the inhibition in [19] is -2.03%; in assay [20] it was 0.49%.
Consider `CCCN1CCC(Oc2cc(Nc3nc(Nc4cccc(F)c4C(N)=O)c4cc[nH]c4n3)c(OC)cc2Cl)CC1`, for which the inhibition in assay [1] is 2.9%; in assay [2], 0.09%; in [3], 3.91%; in assay [4], 0.2%; in assay [5] it was 3.85%; in [6] it was 0.2%. For the same compound, the inhibition in assay [7] is 0.06%; in [8] it was 0.04%; in assay [9], -0.16%; in assay [10] it was -0.75%; in [11] it was 0.42%; in [12] it was -0.3%. Further, the inhibition in assay [13] was -0.85%; in assay [14], -1.23%; in assay [15] it was -1.07%; in [16], -0.45%; in assay [17] it was 0.08%; in [18], 3.96%. In addition, the inhibition was -2.71% in [19] and 0.48% in assay [20].
As for `O=C1NC(=O)C(c2ccccc2Cl)=C1Nc1cccc(O)c1`, the inhibition in assay [1] was found to be 1.29%; in assay [2] it was 1.93%; in [3], 4.52%; in assay [4], 2.48%; in assay [5], 4.36%; in [6], 2.37%. The inhibition in assay [7] was 0.91%; in [8] it was 1.98%; in assay [9], 4.14%; in assay [10] it was 5.33%; in assay [11], 0.99%; in [12], -0.74%. Besides, the inhibition in assay [13] came to 1.37%; in assay [14] it was 1.03%; in assay [15] it was 1.86%; in assay [16], 2.66%; in assay [17], 3.71%; in assay [18] it was 1.19%. Further, the inhibition in assay [19] was -2.78%; in assay [20] it was -1.24%.
